Measured values taken from PubChem BioAssay AID686940 (The Scripps Research Institute Molecular Screening Center, 2013).
The campaign covered roughly 370,000 compounds. About 2,600 (0.7%) were called active. The list comes from a sample in which actives are over-represented; it also holds similar structures and randomly drawn compounds. A number with no mark means an inactive call.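 The calls were made as follows: active = inhibition above a per-plate cutoff, mean inhibition of test wells between control levels plus 3 SD (cut at about 38% in these data); inactive = the rest.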

What follows are molecules tested against COUP transcription factor 2 (Homo sapiens) (UniProt P24468) (assay: COUP-TFII reporter suppression in human cells – cell-based, luciferase reporter, HEK293T, luminescence, primary screen (AID 686940;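 also: cells cotransfected with COUP-TFII expression vector driving the NGFI-A reporter; 0% = median of COUP-TF2 test wells and 100% = reporter-only cells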)). Details: HEK293T NGFI-A luciferase reporter, at 8.6 µM, stronger effect = higher value.
COUP transcription factor 2 (Homo sapiens), sequence (P24468 whole entry, looked up): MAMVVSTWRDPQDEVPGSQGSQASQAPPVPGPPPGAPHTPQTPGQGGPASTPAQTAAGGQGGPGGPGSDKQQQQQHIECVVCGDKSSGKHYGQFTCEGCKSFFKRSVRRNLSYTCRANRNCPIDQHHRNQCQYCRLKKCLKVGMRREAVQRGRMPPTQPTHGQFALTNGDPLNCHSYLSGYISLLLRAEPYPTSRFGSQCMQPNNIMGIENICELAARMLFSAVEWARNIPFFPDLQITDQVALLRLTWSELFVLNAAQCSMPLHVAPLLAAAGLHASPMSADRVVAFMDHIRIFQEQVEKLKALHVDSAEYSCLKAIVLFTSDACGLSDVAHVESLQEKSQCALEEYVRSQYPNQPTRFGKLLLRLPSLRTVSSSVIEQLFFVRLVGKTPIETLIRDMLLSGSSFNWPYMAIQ
With `COC(=O)[C@]12C[C@H](CC(=O)NCc3cccs3)C(=O)N(CCc3ccc(OC)c(OC)c3)C1=C[C@H](C(C)C)O[C@@H]2C1CC1` the inhibition was 17.9%. Work on `C[C@H](C(=O)N(C)c1ccccc1)[C@@H](O)c1ccc2ccccc2c1` yielded an inhibition of 10.2%. `COc1ccc(CN(CCN2CCOCC2)C(=O)c2ccc(C)cc2)cc1OC` showed an inhibition of -7.96%. `Cc1nn(C(C)C(=O)NCCC2=CCCCC2)c(=O)c2nn(-c3ccccc3)c(C)c12` (configuration not stated) gave an inhibition of -2%. For `COCc1ccc(C(=O)NC2CC(C)(C)Cc3c2cnn3-c2ccc(C)cc2)o1` (configuration not stated), the inhibition was -7.12%. With `COP(=O)(O)CNC(=O)OCc1ccccc1` the inhibition was -0.48%. `CCOC(=O)C1(Cc2ccccc2)CCN(Cc2cn(C(C)=O)c3ccccc23)CC1` gave an inhibition of 19.5%. `O=C1NC[C@H](CCCCN2C[C@H](Cc3ccccc3)N(Cc3ccccc3)C(=O)C2=O)N(CCc2ccc(O)cc2)C1=O` was tested, and the inhibition was -7.95%. Molecule `C/C(CCc1ccccc1)=N\NC(=O)c1ccc(CN2CCOCC2)cc1` has an inhibition of -14.4%. `CC(=O)Nc1ccc(NC(=O)C2CCCN(S(=O)(=O)c3ccc(Cl)cc3)C2)cc1` (configuration not stated) showed an inhibition of -3.16%. For `O=C(C1CCN(S(=O)(=O)c2ccccc2)CC1)N1CCN(C2CCCCC2)CC1`, the inhibition was -29.2%. With `COc1ccc(OC)c(CNC(=O)Cn2nc(C)c3c(C)n(-c4ccc(C)cc4)nc3c2=O)c1` the inhibition was 39.4% (active). For `COc1cc(C(=O)NCc2nnc(SCC(=O)Nc3nc4ccc(C)cc4s3)o2)cc(OC)c1OC`, the inhibition was -8.42%. `CC(Nc1nc(C(F)(F)F)nc2ccccc12)c1cccs1` (configuration not stated) gave an inhibition of -15.1%. In the case of `CC(CCN1CCC(C(O)(c2ccccc2)c2ccccc2)CC1)Oc1ccc(C(F)(F)F)cc1` (configuration not stated), the inhibition is reported as 9.47%. In the case of `Cc1cc(C)nc(NC(=S)N2CCN(c3ccc(C(F)(F)F)cn3)CC2)c1`, the inhibition is reported as 22.9%. `COC(=O)[C@H](C(C)C)N1CCc2nnn(Cc3ccc(C)cc3)c2-c2ccccc2S1(=O)=O` gave an inhibition of 7%. In the case of `COc1cc(C(=O)NCC(=O)N2CC=C(c3ccccc3)CC2)cc(OC)c1OC`, the inhibition is reported as 9.83%. `CCCNC(=O)c1ccccc1NC(=O)CSCc1ccc(OC)cc1` showed an inhibition of 10.2%. Molecule `O=C(Nc1cc(Cl)cc(Cl)c1)OCCN1CCCC12CCC(c1ccccc1)CC2` (configuration not stated) has an inhibition of 2%. `CC(C)(C)OC(=O)NCCc1ccccc1/C=C/S(=O)(=O)NCc1ccc(F)cc1` showed an inhibition of 13.2%. For `CCc1ccc(N(CC)c2ncnc3nc[nH]c23)cc1`, the inhibition was 39.6% (active). Molecule `COc1ccccc1CNC(=O)c1ccc(Cl)c(S(=O)(=O)N2CCCC2)c1` has an inhibition of 0.19%. `Cc1ccc(-n2c(SCC(=O)Nc3cccc4ccccc34)nnc2-c2ccco2)cc1` gave an inhibition of 6.67%. With `COc1ccc(N2CCN(CCNS(=O)(=O)c3ccc([N+](=O)[O-])cc3)CC2)cc1` the inhibition was 15.2%. `Cc1ccc(-n2c(COc3ccccc3)nnc2SCC(=O)Nc2ccc3c(c2)OCCO3)cc1` gave an inhibition of 9.88%. `CN(CCc1ccccc1)C(=O)Cn1nc(-c2ccccc2)ccc1=O` gave an inhibition of 2.95%. In the case of `COC(=O)c1cc(S(=O)(=O)N2CCN(C(=O)C3CCCO3)CC2)cn1C` (configuration not stated), the inhibition is reported as -3.24%. With `Cc1ccc(OCC(=O)Nc2ccc(N3CCN(C(=O)c4ccco4)CC3)cc2)c(C)c1` the inhibition was 44.3% (active). `CC(=O)Nc1ccc(OC[C@@H](O)CN2CCC(C(O)(c3ccccc3)c3ccccc3)CC2)cc1` gave an inhibition of -20.7%. Work on `CCOc1ccc(NS(=O)(=O)c2ccc(Cl)c(C(=O)N(C)Cc3cccnc3)c2)cc1` yielded an inhibition of -10.5%. `COc1ccc(Cn2c(=O)sc3ccccc32)cc1OC` was tested, and the inhibition was 48.4% (active). In the case of `COc1ccc(C(=O)OCCN2CCN(C3CN(Cc4cn(Cc5ccccc5F)nn4)S(=O)(=O)C3)CC2)cc1OC` (configuration not stated), the inhibition is reported as 18.4%. Work on `Cc1cc(OCc2ccc(C(=O)Nc3ccc(C(=O)O)cc3)o2)ccc1Cl` yielded an inhibition of 10.7%. With `COc1ccccc1C(=O)CSc1nnc(-c2ccccn2)n1-c1ccccc1` the inhibition was 9.59%. For `O=C(NC1CCCC1)C1CSCCS(=O)(=O)N1Cc1ccccc1` (configuration not stated), the inhibition was 0.16%. `C=CCNc1ncnc2ccc(Br)cc12` was tested, and the inhibition was 48.3% (active). In the case of `CCOC(=O)C1C(=O)C=C(c2ccc(OC)cc2)CC1c1ccco1` (configuration not stated), the inhibition is reported as -3.88%. For `CCN1/C(=C\c2ccc3ccccc3[n+]2CC)Sc2cc(C)ccc21`, the inhibition was 73% (active). Work on `CCn1c2ccccc2c2cc(NC(=O)CSc3nnc(-c4ccccc4)n3-c3ccc(C)cc3)ccc21` yielded an inhibition of 22.1%. `O=C1CC(c2ccc3c(c2)OCO3)N=C2N(CC3CC3)C/C(=C/c3ccccc3)N12` (configuration not stated) gave an inhibition of 20.7%. Work on `CC(NC(=O)CCC(=O)N1CCN(S(=O)(=O)c2ccc(Cl)cc2)CC1)c1ccccc1` (configuration not stated) yielded an inhibition of -14.9%. With `CCc1cc(-c2nnn(CCC3COCCO3)c2CC)ccc1-c1cn(Cc2ccc3ccccc3c2)nn1` (configuration not stated) the inhibition was 57.9% (active). `CN(c1ccc2nc3ccccc3c(=O)n2n1)C1CCCCC1` was tested, and the inhibition was 88.6% (active). With `CCn1c(NCCc2ccc(OC)c(OC)c2)nc2c1c(=O)n(C)c(=O)n2C` the inhibition was -1.49%. `O=C(Nc1ccc(CSc2ccccc2)cc1)c1ccc(CN2CCOCC2)cc1` was tested, and the inhibition was 68.5% (active). For `COc1ccccc1CCNC(=O)C1CCN(c2nc(C)cc(C)n2)CC1`, the inhibition was 1.51%. Work on `COc1ccc(Cn2cc(CN3[C@@H](CC(C)C)COc4cc(Br)ccc4S3(=O)=O)nn2)cc1` yielded an inhibition of 0.76%. `O=C1C=C(c2ccnc3cc(Cl)ccc23)C[C@@H](c2ccc3c(c2)OCO3)C1` was tested, and the inhibition was 56% (active). In the case of `Cc1nc(C(=O)Nc2ccc(Cl)cc2)sc1C1(C)CC(c2ccccc2)=NO1` (configuration not stated), the inhibition is reported as 5.05%. With `Cc1ccc(-n2c(SCC(=O)Nc3ccc(S(=O)(=O)Nc4nccs4)cc3)nnc2-c2cccnc2)cc1` the inhibition was 8.88%. For `O=C(N1CCOCC1)N1CC[C@H]2[C@H](CCCN2Cc2ccc(F)cc2)C1`, the inhibition was 6.77%.
